Test results reported in PubChem BioAssay (Tox21).
Inconclusive results are not listed. Active and inactive are the calls of the source. Unless noted, calls come from the whole dose curve.

Columns and labels:
[1] = Nuclear factor erythroid 2-related factor 2/antioxidant responsive element (Nrf2/ARE) small molecule agonists: qHTS cell viability counter screen in human keratinocytes (AID 1919968; active = well fitted curve in the direction sought with a large enough effect in the repeat runs; an effect the other way counts as inactive or inconclusive; note: nearly all actives have a fitted effect of over 55% in size)
Summary of the method: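 Parallel cytotoxicity read: KeratinoSens HaCaT cells, compound treatment 23 h, viability by CellTiter-Fluor fluorescence 1 h post-reagent.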

[2] = Nuclear factor erythroid 2-related factor 2/antioxidant responsive element (Nrf2/ARE) small molecule agonists: luciferase reporter gene qHTS assay in human keratinocytes (AID 1919969); note: nearly all actives have a fitted effect of over 35% in size
[3] = target: Gonadotropin-releasing hormone receptor (Homo sapiens) (UniProt P30968); assay: Human gonadotropin-releasing hormone receptor (GnRHR) small molecule agonists, calcium flux assay in GnRHR-HEK293 cells (AID 1920063); note: nearly all actives have a fitted effect of over 35% in size
Summary of the method: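 Calcium flux, agonist mode, human GnRHR stably integrated in HEK293; dye 1 h at 37 C before compound; Ex/Em=480/540 kinetic read, 3 min; 15 concentrations, triplicate.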

[4] = target: KiSS-1 receptor (Homo sapiens) (UniProt Q969F8); assay: Human kisspeptin (KISS1R) small molecule agonists, calcium flux assay in KISS1R-HEK293 cells (AID 1920064; active = well fitted curve in the direction sought with a large enough effect in the repeat runs; an effect the other way counts as inactive or inconclusive)
Summary of the method: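 Triplicate 15-concentration series were applied to dye-loaded human KISS1R HEK293 cells, and agonist-evoked calcium fluorescence was captured for 3 min.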

[5] = G protein-coupled receptor (GPCR) small molecule agonists, calcium flux assay: HEK293 wild type cell line counter screen (AID 1920065)
Summary of the method: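 Non-specific calcium responders were flagged by adding DMSO-dissolved compounds to dye-loaded cells and reading 480/540 nm fluorescence each second for 3 min; ATP served as positive control.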

[6] = p53 small molecule agonists, cell-based qHTS assay with human liver microsomes (AID 1963577)
Summary of the method: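 Cells carrying a p53-responsive bla reporter were rested 5 h (37 C, 5% CO2) before compound transfer. Human liver microsomes plus NADPH, 0.5 mg/mL final apiece, supplied metabolism during the 16 h 37 C exposure.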

[7] = p53 small molecule agonists, cell-based qHTS assay with rat liver microsomes (AID 1963578)
Summary of the method: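 Fluorescence from a beta-lactamase reporter under a p53 response element was measured after cells had been incubated 16 h at 37 C with test compound and rat liver microsomes plus NADPH (0.5 mg/mL final each).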

[8] = p53 small molecule agonists, cell-based qHTS assay with human liver microsomes: qHTS cell viability counter screen (AID 1963579); note: nearly all actives have a fitted effect of over 45% in size
Summary of the method: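 Seed p53RE-bla cells at 4,000 per well; incubate 5 h at 37 C; add compound, human liver microsomes and NADPH; incubate 16 h at 37 C; add CellTiter-Glo; after 30 min at room temperature, read luminescence.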

[9] = p53 small molecule agonists, cell-based qHTS assay with rat liver microsomes: qHTS cell viability counter screen (AID 1963580); note: nearly all actives have a fitted effect of over 45% in size
Summary of the method: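 After the beta-lactamase ratio was read, CellTiter-Glo was added to the same wells and luminescence measured at 30 min; cells had been treated 16 h at 37 C with compounds, rat liver microsomes and NADPH (0.5 mg/mL final each).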

[10] = p53 small molecule agonists, cell-based qHTS assay: qHTS cell viability counter screen (AID 1963581); note: nearly all actives have a fitted effect of over 45% in size
Summary of the method: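 Multiplexed with the reporter read, a CellTiter-Glo step (30 min, room temperature) gauges ATP-based viability of HCT-116 p53RE-bla cells after 16 h compound incubation at 37 C.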

[11] = p53 small molecule agonists, cell-based qHTS assay (AID 1963582; active = well fitted activation curve with a large enough effect in the signal ratio in the repeat runs, not every such curve was filed as active; the % refers to the signal ratio)
Summary of the method: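 Beta-lactamase reporter cells (p53RE-bla) treated with compounds for 16 h at 37 C; FRET substrate, 2 h, room temperature; fluorescence intensity.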

[12] = target: 5-hydroxytryptamine receptor 2A (Homo sapiens) (UniProt P28223); assay: 5-hydroxytryptamine receptor 2A (HTR2A) small molecule agonists, cell-based qHTS assay (AID 1963587); note: nearly all actives have a fitted effect of over 30% in size
Summary of the method: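 CHO cells stably expressing human HTR2A, plated 18 h, loaded with calcium dye 1 h at 37 C. Agonist mode: compounds added and intracellular calcium fluorescence recorded kinetically for 2 min at 1 sec intervals.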

[13] = target: Muscarinic acetylcholine receptor M1 (Homo sapiens) (UniProt P11229); assay: Cholinergic receptor muscarinic 1 (CHRM1) small molecule antagonists, cell-based qHTS assay (AID 1963588); note: nearly all actives have a fitted effect of over 40% in size; note: potency is the fitted concentration of half-maximal effect
Summary of the method: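 Compounds were tested at 15 concentrations in three independent runs. Dye-loaded CHRM1-CHO cells were exposed 5 min at room temperature before stimulation by acetylcholine added at 50nM. Intracellular calcium was read kinetically on FDSS for 3 min.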

[14] = target: Muscarinic acetylcholine receptor M1 (Homo sapiens) (UniProt P11229); assay: Cholinergic receptor muscarinic 1 (CHRM1) small molecule agonists, cell-based qHTS assay (AID 1963589); note: nearly all actives have a fitted effect of over 35% in size
Summary of the method: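 qHTS, 15-point titration, 3 independent runs: compounds pin-transferred onto dye-loaded CHRM1-CHO cells (human M1), calcium fluorescence followed every second to detect agonism.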

[15] = cAMP Responsive Elements (CRE) small molecule agonists, cell-based qHTS assay (AID 1963590)
Summary of the method: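 Quantitative HTS for CRE agonists: HEK 293T CRE-bla cells, overnight plating, 3 h compound incubation at 37 C/5% CO2, then 2 h room-temperature LiveBLAzer B/G FRET substrate loading.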

[16] = cAMP Responsive Elements (CRE) small molecule antagonists, cell-based qHTS assay (AID 1963591; active = well fitted inhibition curve with a large enough effect in the signal ratio in the repeat runs, not every such curve was filed as active; the % refers to the signal ratio)
Summary of the method: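 Fluorescence intensity from cleaved LiveBLAzer B/G substrate (2 h, room temperature) quantified CRE-bla activity in HEK 293T cells exposed 3 h to compound with 0.25 uM final NKH477.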

[17] = target: Beta-2 adrenergic receptor (Homo sapiens) (UniProt P07550); assay: Adrenergic beta2 receptor (ADRB2) small molecule antagonists, cell-based qHTS assay (AID 1963592); note: series mostly up to about 92 µM; nearly all actives have a fitted effect of over 50% in size
Summary of the method: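 Assay format: CHO-ADRB2 cells, 18-20hr seeding at 37C/5% CO2, then compound plus 1nM isoproterenol agonist mix for 0.5hr RT. Homogeneous time-resolved fluorescence cAMP detection after 1hr, expressed as 665/615 nm ratio.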

[18] = target: D(2) dopamine receptor (Homo sapiens) (UniProt P14416); assay: Dopamine D2 receptor (DRD2) small molecule agonists, cell-based qHTS assay (AID 1963594); note: nearly all actives have a fitted effect of over 35% in size
Summary of the method: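 HEK293 cells stably expressing human DRD2, pre-treated with PDE inhibitor Ro20-1724 (0.1 mM final) and compound 10 min at room temperature, then stimulated with NKH477 (200nM […]) for 30 min. cAMP read by HTRF (665/620 nm).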

[19] = target: D(2) dopamine receptor (Homo sapiens) (UniProt P14416); assay: Dopamine D2 receptor (DRD2) small molecule antagonists, cell-based qHTS assay (AID 1963595; active = well fitted inhibition curve with a large enough effect in the signal ratio in the repeat runs, with a control signal flat; the % refers to the signal ratio)
Summary of the method: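 DRD2-HEK293; 0.1 mM Ro20-1724; cpd 10 min RT; NKH477 200 nM + quinpirole 12 nM, 30 min RT; HTRF cAMP (cAMP-d2/anti-cAMP cryptate), 665/620 nm ratio after 1 h.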

[20] = target: Beta-2 adrenergic receptor (Homo sapiens) (UniProt P07550); assay: Adrenergic beta2 receptor (ADRB2) small molecule agonists, cell-based qHTS assay (AID 1963593);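 note: CHO cells stably overexpressing human ADRB2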
Summary of the method: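 CHO cells stably over-expressing ADRB2 were plated overnight at 37C, then dosed with compounds plus a stimulation mix containing 100uM IBMX and 25uM Ro-20-1724 for 0.5hr at room temperature. cAMP was measured by HTRF competition, 1hr.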

Measured: Potency

Sequence of D(2) dopamine receptor (Homo sapiens) (P14416 whole entry, looked up): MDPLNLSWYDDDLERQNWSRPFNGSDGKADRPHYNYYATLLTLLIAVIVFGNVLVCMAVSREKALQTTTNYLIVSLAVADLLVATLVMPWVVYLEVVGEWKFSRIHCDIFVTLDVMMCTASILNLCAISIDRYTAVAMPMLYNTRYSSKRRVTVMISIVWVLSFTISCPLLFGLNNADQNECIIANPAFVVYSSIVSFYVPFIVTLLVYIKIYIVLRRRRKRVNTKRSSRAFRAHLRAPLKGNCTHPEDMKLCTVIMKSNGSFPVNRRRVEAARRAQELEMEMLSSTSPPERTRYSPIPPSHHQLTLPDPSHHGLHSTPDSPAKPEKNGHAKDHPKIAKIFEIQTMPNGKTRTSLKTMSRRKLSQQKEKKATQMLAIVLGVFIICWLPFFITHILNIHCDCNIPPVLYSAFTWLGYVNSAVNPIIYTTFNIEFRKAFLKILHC
Sequence of 5-hydroxytryptamine receptor 2A (Homo sapiens) (P28223 whole entry, looked up): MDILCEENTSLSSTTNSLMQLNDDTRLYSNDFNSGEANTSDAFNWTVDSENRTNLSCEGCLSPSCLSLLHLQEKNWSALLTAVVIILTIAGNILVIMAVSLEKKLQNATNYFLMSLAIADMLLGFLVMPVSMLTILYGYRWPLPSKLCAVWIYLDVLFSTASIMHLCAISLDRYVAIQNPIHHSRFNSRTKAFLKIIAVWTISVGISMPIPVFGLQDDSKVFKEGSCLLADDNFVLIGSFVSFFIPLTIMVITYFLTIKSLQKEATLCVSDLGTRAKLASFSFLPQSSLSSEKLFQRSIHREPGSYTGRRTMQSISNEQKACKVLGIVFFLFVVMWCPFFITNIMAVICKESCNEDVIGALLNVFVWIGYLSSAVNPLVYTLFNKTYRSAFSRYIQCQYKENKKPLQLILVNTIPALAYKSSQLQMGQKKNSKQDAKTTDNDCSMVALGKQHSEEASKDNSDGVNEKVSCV
Sequence of KiSS-1 receptor (Homo sapiens) (Q969F8 whole entry, looked up): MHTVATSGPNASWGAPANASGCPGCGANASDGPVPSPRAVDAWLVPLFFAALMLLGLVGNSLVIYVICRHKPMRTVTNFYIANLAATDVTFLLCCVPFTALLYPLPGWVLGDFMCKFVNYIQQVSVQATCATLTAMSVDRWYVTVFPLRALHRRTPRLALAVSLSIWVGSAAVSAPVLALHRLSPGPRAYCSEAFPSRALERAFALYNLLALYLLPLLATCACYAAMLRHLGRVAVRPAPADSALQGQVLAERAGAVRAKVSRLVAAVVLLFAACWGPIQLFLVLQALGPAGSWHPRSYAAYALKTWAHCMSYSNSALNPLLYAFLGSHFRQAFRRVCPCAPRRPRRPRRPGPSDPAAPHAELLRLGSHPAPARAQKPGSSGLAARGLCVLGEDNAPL
Sequence of Beta-2 adrenergic receptor (Homo sapiens) (P07550 whole entry, looked up): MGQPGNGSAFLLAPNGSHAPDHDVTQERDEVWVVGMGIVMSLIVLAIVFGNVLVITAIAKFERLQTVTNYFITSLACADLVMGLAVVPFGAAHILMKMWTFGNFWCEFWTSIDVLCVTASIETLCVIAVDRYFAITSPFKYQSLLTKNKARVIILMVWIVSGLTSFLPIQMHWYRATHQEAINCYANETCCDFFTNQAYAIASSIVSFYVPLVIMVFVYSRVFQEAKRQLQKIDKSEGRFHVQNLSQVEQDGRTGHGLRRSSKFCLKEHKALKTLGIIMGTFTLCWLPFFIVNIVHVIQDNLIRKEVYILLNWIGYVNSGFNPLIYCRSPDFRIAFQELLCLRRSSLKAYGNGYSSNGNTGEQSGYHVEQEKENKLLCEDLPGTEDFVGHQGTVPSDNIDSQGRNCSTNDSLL
Sequence of Gonadotropin-releasing hormone receptor (Homo sapiens) (P30968 whole entry, looked up): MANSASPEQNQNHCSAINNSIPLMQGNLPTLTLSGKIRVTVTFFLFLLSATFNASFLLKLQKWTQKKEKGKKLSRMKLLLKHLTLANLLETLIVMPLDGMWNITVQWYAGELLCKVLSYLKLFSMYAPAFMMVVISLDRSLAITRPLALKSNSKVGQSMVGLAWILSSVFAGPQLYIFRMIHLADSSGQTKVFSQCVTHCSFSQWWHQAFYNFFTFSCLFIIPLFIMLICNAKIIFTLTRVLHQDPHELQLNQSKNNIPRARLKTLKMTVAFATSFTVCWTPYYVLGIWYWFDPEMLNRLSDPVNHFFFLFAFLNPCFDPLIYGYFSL
Sequence of Muscarinic acetylcholine receptor M1 (Homo sapiens) (P11229 whole entry, looked up): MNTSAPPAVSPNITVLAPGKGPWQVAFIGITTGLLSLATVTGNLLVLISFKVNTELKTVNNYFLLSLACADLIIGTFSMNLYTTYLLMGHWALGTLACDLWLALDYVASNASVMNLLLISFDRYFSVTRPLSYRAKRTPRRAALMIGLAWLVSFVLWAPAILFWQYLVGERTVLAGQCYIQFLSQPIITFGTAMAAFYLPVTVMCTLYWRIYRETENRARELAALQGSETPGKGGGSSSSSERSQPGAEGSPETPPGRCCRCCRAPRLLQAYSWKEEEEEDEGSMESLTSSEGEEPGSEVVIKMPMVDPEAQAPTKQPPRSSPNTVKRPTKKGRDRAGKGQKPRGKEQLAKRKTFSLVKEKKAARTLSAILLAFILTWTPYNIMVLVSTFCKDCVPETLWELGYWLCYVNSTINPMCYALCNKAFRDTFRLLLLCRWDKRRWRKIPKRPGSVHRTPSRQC

CC[N+]1(CC)CCC(=C(c2ccccc2)c2ccccc2)C1C (configuration not stated)
inactive: [1] | [2] | [3] | [4] | [5] | [6] | [7] | [8] | [9] | [10] | [11] | [12] | [14] | [15] | [16] | [17] | [18] | [19]
active: [13] 25.9 nM

Cc1ccc(=O)n(-c2ccccc2)c1
inactive: [1] | [2] | [3] | [4] | [5] | [6] | [7] | [8] | [9] | [10] | [11] | [12] | [13] | [14] | [15] | [16] | [17] | [18] | [19]

CC(=O)N[C@@H](CCC(N)=O)C(=O)O
inactive: [1] | [2] | [3] | [4] | [5] | [6] | [7] | [8] | [9] | [10] | [11] | [12] | [13] | [14] | [15] | [16] | [17] | [19]

[O-][n+]1cccc(CO)c1
inactive: [1] | [2] | [3] | [4] | [5] | [6] | [7] | [8] | [9] | [10] | [11] | [12] | [13] | [14] | [15] | [16] | [17] | [18] | [19]

c1ccc(CN(CC2=NCCN2)c2ccccc2)cc1
inactive: [1] | [2] | [3] | [4] | [5] | [6] | [7] | [8] | [9] | [10] | [11] | [12] | [13] | [14] | [15] | [16] | [17] | [18] | [19]

O=C(CCOCCOCCOCCOCCC(=O)Nc1c(I)cc(I)c(C(=O)O)c1I)Nc1c(I)cc(I)c(C(=O)O)c1I
inactive: [1] | [2] | [3] | [4] | [5] | [6] | [7] | [8] | [9] | [10] | [11] | [12] | [13] | [14] | [15] | [16] | [17] | [20] | [18] | [19]

O=S(=O)(O)c1ccc(O)c2ncccc12
inactive: [1] | [2] | [3] | [4] | [5] | [6] | [7] | [8] | [9] | [10] | [11] | [12] | [13] | [14] | [15] | [17] | [20] | [18] | [19]

Cn1cnc2ncnc(N)c21
inactive: [1] | [2] | [3] | [4] | [5] | [6] | [7] | [8] | [9] | [10] | [11] | [12] | [13] | [14] | [15] | [16] | [17] | [18] | [19]
